Data taken from PubChem BioAssay (Tox21).
Inconclusive results are not listed. A number with no mark means an inactive call. Calls of active or inactive are those of the source. Calls follow the shape of the dose curve; as a rule, active = well fitted cell-killing curve with a large enough effect in the repeat runs; inconclusive = weak or mixed curves, or effect the other way; inactive = flat fitted curve, though single readings scatter.

assay: cAMP Responsive Elements (CRE) small molecule antagonists, cell-based qHTS assay: qHTS cell viability counter screen (AID 2060913); conditions: CRE-bla HEK293T viability, CellTiter-Glo luminescence, 5 h; series mostly up to 92.4 µM; viability change, negative = cytotoxic: at the top concentration; also: nearly all actives have a fitted effect of over 40% in size
Summary of the method: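 HEK293T CRE-bla, 2,000 cells/well, 18 h preincubation; cpd in DMSO + NKH477 0.25 uM final, 3 h 37 C/5% CO2; LiveBLAzer 2 h RT, then CellTiter-Glo 30 min RT, luminescence.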
% is scaled to controls: 0 for no effect and ±100 for the full control effect; potency is read from the fitted curve at half-maximal effect.

SMILES	Potency	viability change, negative = cytotoxic
OC[C@H]1O[C@H](O[C@]2(CCl)O[C@H](CCl)[C@@H](O)[C@@H]2O)[C@H](O)[C@@H](O)[C@H]1Cl	inactive	
Cc1cccc([N+](=O)[O-])c1C	inactive	
COC(=O)C1=C(C)NC(C)=C(C(=O)OCC(C)C)C1c1ccccc1[N+](=O)[O-] (stereo not given)	inactive	
C=C(C)C(=O)OCCOP(=O)(O)O		-2.92%
OC(Cn1cncn1)(Cn1cncn1)c1ccc(F)cc1F	inactive	
CCNC(=O)NCc1cccc(Cl)c1		-1.54% [at 42.5 µM]
CC(=O)O[C@@H]1CC2C3CCc4cc(OC(=O)c5ccccc5)ccc4C3CCC2(C)[C@H]1OC(C)=O (stereo not given in full)		0.987% [at 42.5 µM]
CC(C)Cc1ccc(CC(=O)O)cc1		6.34% [at 42.5 µM]
CC(O)COCC(C)O (stereo not given)	inactive	
CC(=O)c1ccc2c(c1)CCCC2		0.557%
O=C(NC1CCN(CCc2c[nH]c3ccccc23)CC1)c1ccccc1		6.48% [at 42.5 µM]
c1cnc2c(c1)ccc1cccnc12	inactive	
OCC(CO)n1cnc(-c2ccc(F)cc2)c1-c1ccnc(Oc2ccccc2)n1		-4.41%
Cc1cccc2c1cc1ccc3cccc4ccc2c1c34		-0.428%
O=C1CCCCCCCCCCCN1	inactive	
CC(=O)c1cc(C)oc1C		-4.15%
COc1cc(/C=C/C(=O)O[C@H]2CC[C@]34C[C@]35CC[C@]3(C)[C@@H]([C@H](C)CCC=C(C)C)CC[C@@]3(C)[C@@H]5CC[C@H]4C2(C)C)ccc1O		3.89% [at 42.5 µM]
CC1(C)S[C@@H]2[C@H](NC(=O)C(C(=O)O)c3ccccc3)C(=O)N2[C@H]1C(=O)O (stereo not given in full)		-0.289% [at 42.5 µM]
CCOc1ncc(F)c(=O)[nH]1		0.6% [at 42.5 µM]
CC(C)=CCOc1ccc(/C=C/C(=O)c2ccc(OCC=C(C)C)cc2OCC(=O)O)cc1		5.02% [at 42.5 µM]

SMILES	Potency	viability change, negative = cytotoxic
C[C@@H]1CC(=O)NN=C1c1ccc(NN=C(C#N)C#N)cc1	inactive	
C[C@]12C=CC(=O)C=C1CC[C@@H]1[C@@H]2[C@@H](O)C[C@@]2(C)[C@H]1CC[C@]2(O)C(=O)CO	inactive	
COc1cc(S(N)(=O)=O)cc(C(=O)O)c1OC		-3.89% [at 42.5 µM]
CCCCCCCCCC(C)=O		5.55%
CCCOC(=O)CC		-0.41%
COc1cc2c(cc1OC)C(=O)C(CC1CCN(Cc3ccccc3)CC1)C2 (stereo not given)		-1.06% [at 42.5 µM]
C=CC(=O)OCCC(=O)O	inactive	
CCCCCCCCCCCCCCCCCC[N+](C)(C)C	54.6 µM (active)	
C[C@H](CN1CCCC1)C(=O)c1ccc(C(F)(F)F)cc1		-0.573% [at 42.5 µM]
CCCCCCC1(C)CCC(=O)O1 (stereo not given)		0.666%
CC(C)[C@H](N)C(=O)OCCOCn1cnc2c(=O)[nH]c(N)nc21		2.34% [at 42.5 µM]
FC(F)(F)c1ccc(Cl)c(Cl)c1	inactive	
CC(C)(C)c1ccc(-c2ccc(C(C)(C)C)cc2)cc1		-0.11%
Cc1ccc(NC(=O)N(C)C)cc1NC(=O)N(C)C		-12%
C[C@]12CCC(=O)C=C1CC[C@@H]1[C@@H]2[C@@H](O)C[C@@]2(C)[C@H]1CC[C@]2(O)C(=O)CO	inactive	
Cc1cc(C(=O)O)ccc1[N+](=O)[O-]		-3.38%
CCOC(=O)CS		5.18%
C=CC(C)(O)CC/C=C(\C)CC (stereo not given)		-0.82%
OCCN1CCN(CCCN2c3ccccc3C=Cc3ccccc32)CC1		-0.369% [at 42.5 µM]
C/C(Cl)=C/CCl		6.14%

assay: cAMP Responsive Elements (CRE) small molecule agonists, cell-based qHTS assay: qHTS cell viability counter screen (AID 2060914); conditions: CRE-bla HEK293T viability, CellTiter-Glo luminescence, 5 h; series mostly up to 92.4 µM; activity change, negative = cytotoxicity: at the top concentration;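 also: viability read after 3 h of compound exposure; nearly all actives have a fitted effect of over 50% in size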
Summary of the method: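 Cytotoxicity counter screen multiplexed with the CRE-bla reporter assay in HEK 293T cells: 3 h compound exposure at 37 °C, followed by CellTiter-Glo luminescence measured in the same wells.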

SMILES	Potency	activity change, negative = cytotoxicity
OC[C@H]1O[C@H](O[C@]2(CCl)O[C@H](CCl)[C@@H](O)[C@@H]2O)[C@H](O)[C@@H](O)[C@H]1Cl	inactive	
Cc1cccc([N+](=O)[O-])c1C	inactive	
COC(=O)C1=C(C)NC(C)=C(C(=O)OCC(C)C)C1c1ccccc1[N+](=O)[O-] (stereo not given)	inactive	
C=C(C)C(=O)OCCOP(=O)(O)O		-1.11%
OC(Cn1cncn1)(Cn1cncn1)c1ccc(F)cc1F	inactive	
CCNC(=O)NCc1cccc(Cl)c1		-0.0736% [at 42.5 µM]
CC(=O)O[C@@H]1CC2C3CCc4cc(OC(=O)c5ccccc5)ccc4C3CCC2(C)[C@H]1OC(C)=O (stereo not given in full)		3.45% [at 42.5 µM]
CC(C)Cc1ccc(CC(=O)O)cc1		-10.6% [at 42.5 µM]
CC(O)COCC(C)O (stereo not given)	inactive	
CC(=O)c1ccc2c(c1)CCCC2		5.88%
O=C(NC1CCN(CCc2c[nH]c3ccccc23)CC1)c1ccccc1		0.955% [at 42.5 µM]
c1cnc2c(c1)ccc1cccnc12	inactive	
OCC(CO)n1cnc(-c2ccc(F)cc2)c1-c1ccnc(Oc2ccccc2)n1		-4.32%
Cc1cccc2c1cc1ccc3cccc4ccc2c1c34		2.05%
O=C1CCCCCCCCCCCN1	inactive	
CC(=O)c1cc(C)oc1C		4.13%
COc1cc(/C=C/C(=O)O[C@H]2CC[C@]34C[C@]35CC[C@]3(C)[C@@H]([C@H](C)CCC=C(C)C)CC[C@@]3(C)[C@@H]5CC[C@H]4C2(C)C)ccc1O		0.0451% [at 42.5 µM]
CC1(C)S[C@@H]2[C@H](NC(=O)C(C(=O)O)c3ccccc3)C(=O)N2[C@H]1C(=O)O (stereo not given in full)		5.26% [at 42.5 µM]
CCOc1ncc(F)c(=O)[nH]1		-1.93% [at 42.5 µM]
CC(C)=CCOc1ccc(/C=C/C(=O)c2ccc(OCC=C(C)C)cc2OCC(=O)O)cc1		19.1% [at 42.5 µM]

SMILES	Potency	activity change, negative = cytotoxicity
C[C@@H]1CC(=O)NN=C1c1ccc(NN=C(C#N)C#N)cc1	inactive	
C[C@]12C=CC(=O)C=C1CC[C@@H]1[C@@H]2[C@@H](O)C[C@@]2(C)[C@H]1CC[C@]2(O)C(=O)CO	inactive	
COc1cc(S(N)(=O)=O)cc(C(=O)O)c1OC		-3.86% [at 42.5 µM]
CCCCCCCCCC(C)=O		1.9%
CCCOC(=O)CC		4.95%
COc1cc2c(cc1OC)C(=O)C(CC1CCN(Cc3ccccc3)CC1)C2 (stereo not given)		9.24% [at 42.5 µM]
C=CC(=O)OCCC(=O)O	inactive	
CCCCCCCCCCCCCCCCCC[N+](C)(C)C	61.3 µM (active)	
C[C@H](CN1CCCC1)C(=O)c1ccc(C(F)(F)F)cc1		-1.45% [at 42.5 µM]
CCCCCCC1(C)CCC(=O)O1 (stereo not given)		-3.54%
CC(C)[C@H](N)C(=O)OCCOCn1cnc2c(=O)[nH]c(N)nc21		-0.0711% [at 42.5 µM]
FC(F)(F)c1ccc(Cl)c(Cl)c1	inactive	
CC(C)(C)c1ccc(-c2ccc(C(C)(C)C)cc2)cc1		0.666%
Cc1ccc(NC(=O)N(C)C)cc1NC(=O)N(C)C		0.854%
C[C@]12CCC(=O)C=C1CC[C@@H]1[C@@H]2[C@@H](O)C[C@@]2(C)[C@H]1CC[C@]2(O)C(=O)CO	inactive	
Cc1cc(C(=O)O)ccc1[N+](=O)[O-]		16.2%
CCOC(=O)CS		-4%
C=CC(C)(O)CC/C=C(\C)CC (stereo not given)		-1.75%
OCCN1CCN(CCCN2c3ccccc3C=Cc3ccccc32)CC1		9% [at 42.5 µM]
C/C(Cl)=C/CCl		-3.74%
